# Assay results from PubChem BioAssay.
# The source made the active and inactive calls.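 The calls were made as follows, unless noted: active = NADPH fluorescence slope more negative than the mean of all samples by about 3 SD, 99.7% confidence; inactive = the rest.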
# Legend:
# [1] = inhibitors of TNFa-induced NFkB p65 translocation, primary screen, imaging, HUVEC, MLSMR starter and 10KST1 sets (AID 438;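 active = inhibition above 20% together with a positive visual image hit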;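 also: compound added about 3h40 before a 20 min TNFalpha stimulation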;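 as to inhibition: signal is the nuclear over cytoplasmic p65 intensity ratio per well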); conditions: HUVEC TNFa-induced p65 nuclear translocation; cell count: measured here: nuclei count (cytotoxicity indicator), at 2.08 µM; inhibition: at 2 µM, stronger effect = higher value, 0% TNFa-plus-vehicle, 100% no-TNFa wells
# [2] = inhibitors of mutant huntingtin aggregation, primary screen, imaging, exon1htt(103Q)mCFP cells, high-content imaging (AID 483;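 active = visual image review flags a hit and inhibition of aggregation exceeds 20%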;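 also: compound exposure lasted 3 days before fixation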;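 as to nuclei count: percent of the per-plate median nuclei count of sample wells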); conditions: exon1htt(103Q)mCFP cell line, aggregate imaging, at 2 µM; inhibition of aggregation: stronger effect = higher value; nuclei count: measured here: cell count, toxicity
# [3] = inhibitors of E-selectin induction by TNFa, primary screen, imaging, HUVEC, immunofluorescence, MLSMR starter and 10KST1 sets (AID 487;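 active = visually confirmed hit in the image check and inhibition above 20%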;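 as to inhibition: signal is fraction of cell area covered by stained E-selectin grains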;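 as to nuclei count: 100% = median nuclei count of all wells on the same plate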); conditions: HUVEC TNFalpha-induced E-selectin immunofluorescence imaging, at 2 µM; inhibition: stronger effect = higher value; nuclei count: measured here: cell number, toxicity
# [4] = biological target: Voltage-gated potassium channel subunit beta-2 (Rattus norvegicus) (UniProt P62483); assay: KvBeta enzyme negative modulators, primary screen, biochemical, NADPH fluorescence (AID 622;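 active = fluorescence slope higher than the sample average by over 3 SD, cut at about -0.22 in these data, passing the limit was not always enough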;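 also: slope of raw intensity against log time taken from 70 to 1610 s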); conditions: recombinant KvBeta, 4-cyanobenzaldehyde reduction, at 10 µM, stronger effect = higher value
# Sequence of Voltage-gated potassium channel subunit beta-2 (Rattus norvegicus) (P62483 whole entry, looked up): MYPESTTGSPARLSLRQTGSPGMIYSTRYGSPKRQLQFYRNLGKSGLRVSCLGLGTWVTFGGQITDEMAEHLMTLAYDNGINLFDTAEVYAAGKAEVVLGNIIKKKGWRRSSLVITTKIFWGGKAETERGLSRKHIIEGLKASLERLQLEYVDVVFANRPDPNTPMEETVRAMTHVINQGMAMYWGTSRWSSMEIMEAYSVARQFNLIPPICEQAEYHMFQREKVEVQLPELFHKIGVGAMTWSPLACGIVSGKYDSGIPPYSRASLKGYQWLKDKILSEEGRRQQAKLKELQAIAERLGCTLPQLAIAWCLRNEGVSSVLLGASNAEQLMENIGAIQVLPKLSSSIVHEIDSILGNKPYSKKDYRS
# [5] = biological target: Voltage-gated potassium channel subunit beta-2 (Rattus norvegicus) (UniProt P62483); assay: KvBeta positive modulators, primary screen, biochemical, NADPH fluorescence (AID 623); conditions: Recombinant KvBeta, NADPH fluorescence decrease slope, 10 min; at 10 µM; stronger effect = lower value;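 also: fluorescence intensity change per second fitted from 20 to 320 s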
# [6] = biological target: Alpha-2C adrenergic receptor (Homo sapiens) (UniProt P18825); assay: modulators of alpha2C/GIRK thallium flux, primary screen, cell-based, HEK293 alpha2C/GIRK1/2 (AID 624;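 active = fluorescence slope after compound addition differing from the mean of all screened samples at 99.7% confidence, in either direction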;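 also: slope of fluorescence ratio to pre-addition baseline per second over 15 to 24 s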); conditions: thallium flux BTC fluorescence, at 10 µM, actives lie on both sides
# Sequence of Alpha-2C adrenergic receptor (Homo sapiens) (P18825 whole entry, looked up): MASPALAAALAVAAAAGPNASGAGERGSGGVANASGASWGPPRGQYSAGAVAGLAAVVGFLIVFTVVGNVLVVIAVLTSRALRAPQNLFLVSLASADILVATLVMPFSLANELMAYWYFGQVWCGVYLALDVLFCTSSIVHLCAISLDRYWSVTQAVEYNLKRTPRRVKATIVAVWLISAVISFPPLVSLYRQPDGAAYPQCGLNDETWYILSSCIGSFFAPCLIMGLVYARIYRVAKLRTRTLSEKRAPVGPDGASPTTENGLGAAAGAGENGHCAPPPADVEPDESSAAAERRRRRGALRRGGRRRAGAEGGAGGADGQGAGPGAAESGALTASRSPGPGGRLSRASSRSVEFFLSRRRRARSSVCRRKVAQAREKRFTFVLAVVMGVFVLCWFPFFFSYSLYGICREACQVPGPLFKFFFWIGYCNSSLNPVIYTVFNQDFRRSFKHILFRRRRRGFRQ
# [7] = inhibitors of Sendai virus-induced IRF3 signaling, primary screen, TLR/RLR signaling modifier project, cell-based, Sendai virus stimulus, luciferase, 10K MLSCN set (AID 602276;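 active = inhibition at or above 50% at 10 µM; inactive = inhibition below 50%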;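 also: firefly luciferase from ISG56 promoter only with Renilla not read in this screen; 0% = Sendai virus plus DMSO and 100% = medium plus DMSO without virus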); conditions: HEK293 RL24 IRF3 luciferase reporter, at 10 µM, stronger effect = higher value
# [8] = inhibitors of poly I:C-induced TLR3 signaling, primary screen, cell-based, poly I:C stimulus, luciferase, 10K MLSCN set (AID 602277;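 active = inhibition of the reporter signal at or above 50%; inactive = inhibition below 50%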); conditions: HEK293-TLR3 RL24 IRF3 luciferase reporter, at 10 µM, stronger effect = higher value
Structure (SMILES),cell count [1],inhibition [1],inhibition of aggregation [2],nuclei count [2] [%],inhibition [3],nuclei count [3] [%],fluorescence slope [4],NADPH fluorescence slope [5],slope [6],inhibition [7],inhibition [8]
N[C@@H](Cc1ccccc1)c1nnc2sc(SCc3ccccc3)nn12,444,-5.5% (inactive),-1.7% (inactive),84.8,-15.7% (inactive),114,-0.43 (inactive),-1.6e-06 (inactive),0.00539 (inactive),10.2% (inactive),98.1% (active)
Cc1c(NC(=O)Cn2nc(C(=O)O)c3ccccc3c2=O)c(=O)n(-c2ccccc2)n1C,521,-10.8% (inactive),-2.1% (inactive),93.8,-148% (inactive),111,-0.541 (inactive),3.3e-05 (inactive),0.00605 (inactive),-13.8% (inactive),-13.3% (inactive)
Cn1c(SCC(=O)Nc2ccc3c(c2)oc2ccccc23)nnc1-c1ccccc1,403,-1.1% (inactive),4.5% (inactive),96.1,-52.8% (inactive),109,-0.515 (inactive),-0.000134 (active),0.0032 (inactive),-1.19% (inactive),-25.5% (inactive)
Cn1c(=O)c2c(nc(NCCCO)n2CCc2ccccc2)n(C)c1=O,422,9.7% (inactive),-11.3% (inactive),105,-27.9% (inactive),103,-0.506 (inactive),4.3e-05 (inactive),0.00351 (inactive),-9.22% (inactive),4.62% (inactive)
CCn1cc(C2Nc3ccccc3C(=O)N2O)c(C)n1 (centres undefined),428,8.8% (inactive),-27.6% (inactive),112,-66.4% (inactive),104,-0.301 (inactive),-4.1e-05 (inactive),0.0057 (inactive),-41.1% (inactive),-70.4% (inactive)
c1cn2cc(CSC3CCCCC3)nc2s1,641,11% (inactive),12.1% (inactive),107,-53.3% (inactive),140,-0.585 (inactive),-4.6e-05 (inactive),0.00605 (inactive),-32.1% (inactive),-53% (inactive)
CCn1nnc(NC(=O)c2ccc(-c3ccc(Cl)cc3)o2)n1,391,-6.7% (inactive),-20% (inactive),129,-101% (inactive),208,-0.488 (inactive),-7.1e-05 (inactive),0.00611 (inactive),-111% (inactive),-103% (inactive)
COc1cc(C2NC(=O)NC(C)=C2C(=O)OCC2CCCO2)ccc1O (centres undefined),401,1.8% (inactive),-5.3% (inactive),112,-105% (inactive),114,-0.489 (inactive),-3.4e-05 (inactive),0.00604 (inactive),1.44% (inactive),24.7% (inactive)
COCCn1nnnc1CN(CCCN1CCOCC1)Cc1cc2c(C)ccc(C)c2[nH]c1=O,612,-8.8% (inactive),-0.2% (inactive),112,19.5% (inactive),92.4,-0.49 (inactive),3e-05 (inactive),0.00345 (inactive),-10.5% (inactive),15.5% (inactive)
O=S(=O)(c1ccc(S(=O)(=O)N2CCN3CCCC3C2)cc1)N1CCCC1 (centres undefined),575,-5.3% (inactive),31.8% (inactive),49.8,34.6% (inactive),85,-0.359 (inactive),-3.4e-05 (inactive),0.00601 (inactive),6.16% (inactive),28.2% (inactive)
O=C(C1CCCN(S(=O)(=O)c2cccs2)C1)N1CCc2ccccc2C1 (centres undefined),668,-3.6% (inactive),-29.8% (inactive),119,-53.2% (inactive),109,-0.586 (inactive),-5.1e-05 (inactive),0.0027 (inactive),13.1% (inactive),14.2% (inactive)
O=C(NCc1ccc(F)cc1)c1cc2ccccn2n1,589,4.4% (inactive),6% (inactive),97,-1% (inactive),107,-0.601 (inactive),-3.6e-05 (inactive),0.00683 (inactive),1.23% (inactive),-17.7% (inactive)
Cc1ccc(Br)cc1S(=O)(=O)N1CCN(c2ccccc2)CC1,391,-2.2% (inactive),-16% (inactive),108,-51.5% (inactive),129,-0.463 (inactive),-1.8e-05 (inactive),0.0036 (inactive),5.17% (inactive),31.3% (inactive)
Cc1cccc(C2CC(c3ccc(Cl)cc3)Nc3nc(N)nn32)c1 (centres undefined),598,-2.4% (inactive),18.5% (inactive),58.9,-0.5% (inactive),102,-0.525 (inactive),-4.5e-05 (inactive),0.00816 (inactive),4.61% (inactive),25.1% (inactive)
